High-throughput results: PubChem, National Center for Advancing Translational Sciences (NCATS)
Hits are enriched below; roughly 2.6% of the tested compounds scored in any of these assays.
SmPrx2 inh – inhibitors of Schistosoma mansoni peroxiredoxin 2; hit rate 0.07% among 65,000; AID 448; Potency, µM; S. mansoni Prx2 activity coupled to TGR/GSH (TGR is thioredoxin glutathione reductase), NADPH fluorescence loss, qHTS
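Enzyme mix: 100 uM NADPH, 25 nM TGR, 700 uM GSH, 50 nM Prx2 in 100 mM phosphate pH 7.4, 10 mM EDTA, 0.01% Tween-20. 15 min RT with compound; NADPH/GSH added, H2O2 starts reaction; NADPH fluorescence read 8 min.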
AmpC det inh – blocks E. coli AmpC beta-lactamase in presence of detergent; hit rate 0.09% among 71,000; Potency, µM (doses to about 28.7 µM), inactives show at the highest dose activity change, negative = inhibition; AID 584; purified AmpC, nitrocefin hydrolysis with detergent; active = well fitted curve in the direction sought with a large enough effect; inconclusive = small, poorly fitted or top-dose-only effect; also: % is scaled to controls: 0 for no effect and ±100 for the full control effect
Target sequence (P00811 whole entry, looked up): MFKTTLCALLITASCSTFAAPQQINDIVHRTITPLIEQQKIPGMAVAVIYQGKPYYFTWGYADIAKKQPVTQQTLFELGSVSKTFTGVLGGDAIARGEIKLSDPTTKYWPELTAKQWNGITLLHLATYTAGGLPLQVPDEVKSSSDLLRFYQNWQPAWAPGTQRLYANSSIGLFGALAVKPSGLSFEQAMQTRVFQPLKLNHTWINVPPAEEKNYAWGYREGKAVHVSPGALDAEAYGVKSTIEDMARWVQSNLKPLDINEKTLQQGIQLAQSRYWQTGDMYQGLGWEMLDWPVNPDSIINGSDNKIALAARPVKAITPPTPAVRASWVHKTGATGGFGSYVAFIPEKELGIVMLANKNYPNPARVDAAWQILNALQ
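E. coli AmpC (5.3 nM) in 20 mM phosphate pH 7.0 with 0.01% Triton X-100, preincubated 15 min RT with compound; nitrocefin (2 uL of 800 uM stock) hydrolysis followed by 480 nm absorbance every 20 s over 4 min.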
AmpC nodet inh – inhibitors of E. coli AmpC beta-lactamase without detergent; AmpC nitrocefin hydrolysis, absorbance 480 nm, no detergent; Potency, µM (series often up to 28.7 µM), inactives show at the top dose activity change, negative = inhibition; hit rate 1.8% among 71,000; also: % of control where 0% means no effect
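AmpC in 20 mM phosphate buffer pH 7.0 was preincubated 15 min at room temperature with compounds. Nitrocefin (800 uM stock) was then added and hydrolysis followed at 480 nm every 20 s for 4 min.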
Anthrax LT inh – blocks cellular internalization of anthrax lethal toxin. Cells, anthrax lethal toxin internalization, FRET ratio (460/530). Potency, µM (titrated, usually from 40 µM), for inactives: top-dose activity change, negative = inhibition, actives largely listed as inhibitors. hit rate 0.67% among 70,000. AID 912; also: % is scaled to controls: 0 for no effect and ±100 for the full control effect; nearly all actives have a fitted effect of over 50% in size
The depositor's hits bear a star; ? = inconclusive; / = not tested or not shown; [ ] = remark or other dose. Unless noted, calls follow the shape of the full dose curve. Potency is read from the fitted curve at half-maximal effect.

SMILES | SmPrx2 inh | AmpC det inh | AmpC nodet inh | Anthrax LT inh
CCOC(=O)CSc1nn(C)c(=S)s1 | >57 | 13% | 4µM*[single pt active] | -11%
O=c1nc2s/c(=C\c3ccco3)c(=O)n2nc1Cc1ccc(F)cc1 | >57 | -5% | 10µM*[single pt active] | -15%
CCC(C)NC(=O)C1c2ccccc2C(=O)N1Cc1ccccc1OC (stereo not given) | >57 | -3% | 4% | 9%
CC(=O)OC1c2ccccc2C(=O)N1c1ccccc1C (stereo not given) | >57 | 15% | 4µM*[single pt active] | -9%
CCOC(=O)N1CCN(c2c(NCCN3CCN(Cc4ccccc4)CC3)c(=O)c2=O)CC1 | >57 | 12% | 4µM*[single pt active] | -10%
CC(C)CCOC(=O)C1C2C=CC3(CN(Cc4cccs4)C(=O)C13)O2 (stereo not given) | >57 | 9% | 4µM*[single pt active] | -9%
CCOC(=O)c1cc2sccc2n1CC(=O)N1c2ccccc2CC1C (stereo not given) | >57 | 0% | 16µM*[single pt active] | 10%
CC1(C(=O)NCc2cccnc2)CCC(=O)N1Cc1cccs1 (stereo not given) | >57 | 14% | 4µM*[single pt active] | 0%
CC1=C(\C=C/C(C)=C/C=C\C(C)=C\C(=O)Nc2ccc(O)cc2)C(C)(C)CCC1 | >57 | 1% | 6% | -8%
CC(C)C[C@@H](CC(=O)N[C@H](CC(=O)N[C@@H]1CCCC[C@H]1C(=O)N[C@H](CC(=O)N[C@@H](CCC(=O)O)CC(=O)O)CC(C)C)C(C)C)NC(=O)[C@@H]1CNCC[C@H]1N | >57 | 19% | 120% | -18%
Cc1ccc(CCNC(=O)C2CCCN(S(=O)(=O)c3cnc[nH]3)C2)cc1 (stereo not given) | >57 | 5% | 2% | -1%
O=C(NC1CCCC1)c1ccc(CS(=O)(=O)c2ccc(Br)cc2)o1 | >57 | 8% | 4µM*[single pt active] | -26%
Cc1cccc(-n2c(Cc3cc(=O)[nH]c(=O)[nH]3)nnc2SCC(=O)NCC2CCCO2)c1 (stereo not given) | >57 | 14% | 4µM*[single pt active] | 2%
NC(=O)c1cccc(S(=O)(=O)N2CC(c3ccccc3)CC2=O)c1 (stereo not given) | >57 | 14% | 4µM*[single pt active] | -13%
Cn1c(C(=O)Nc2ccc3c(c2)OCO3)cc2c(=O)n(C)c3ccccc3c21 | >57 | 6% | 4µM*[single pt active] | ?
COc1cc(C2C(C(=O)OC(C)C)=C(C)Nc3ncnn32)cc(OC)c1OC (stereo not given) | >57 | 14% | 4µM*[single pt active] | -1%
CCCCN(CC)CCCNC(=O)c1cc2cc3ccc(OC)cc3nc2o1 | >57 | -3% | 34% | 13µM*
N#Cc1c(NC(=O)COC(=O)C2CC3C=CC2C3)oc(-c2ccccc2)c1-c1ccccc1 (stereo not given) | >57 | -3% | 10µM* | ?
O=C(CCSc1nnc2scc(-c3ccccc3)n12)Nc1nc(-c2ccccc2)ns1 | >57 | -4% | 5µM* | 12%
O=[N+]([O-])c1ccc(NCCO)c(OCCO)c1 | / | 7% | 0% | 0%
Oc1cc(O)cc(/C=C\c2ccc(O)c(O)c2)c1 | >57 | -4% | -23% | 3%
CCCCN(C)C(=O)c1ccc(CS(=O)(=O)c2ccccc2C)o1 | >57 | 12% | 4µM*[single pt active] | -7%
C[C@@]12CC[C@H]3[C@@H](CCC4=CC(=O)CC[C@]43C)[C@H]1CCC2=O | >57 | -3% | 17% | -7%
CCOc1ccc(N(CC(=O)NC2CCCCC2)S(=O)(=O)c2c(C)noc2C)cc1 | >57 | 6% | 14% | -3%
Cc1oc(-c2ccccc2F)nc1CS(=O)CC(=O)NCc1cccs1 (stereo not given) | >57 | 10% | 4µM*[single pt active] | 0%
SMILES | SmPrx2 inh | AmpC det inh | AmpC nodet inh | Anthrax LT inh
CC(=O)Oc1ccc(/C=C\C(=O)C[C@@H]2O[C@@H](Oc3cc(OC(C)=O)c4c(c3)O[C@@H](c3ccc(OC(C)=O)cc3)CC4=O)[C@H](OC(C)=O)[C@H](OC(C)=O)[C@@H]2OC(C)=O)cc1 | >57 | 1% | 51% | ?
COc1ccc(OCCSc2ncnc3nc[nH]c23)cc1 | >57 | 11% | 4µM*[single pt active] | -7%
Cc1ccc(Cn2ccc(NC(=O)c3cc(-c4ccccc4)on3)n2)cc1 | >57 | -1% | ? | -13%
Cn1c(Cn2c(=O)sc3ccccc32)nnc1SCC(=O)N1CCCC1 | >57 | 27% | 4µM*[single pt active] | 29%
Nc1c(S(=O)(=O)c2cccs2)c2nc3ccccc3nc2n1/N=C/c1cccc(O)c1 | >57 | -2% | -5% | 5µM*
Cc1ccc(S(=O)(=O)Cc2ccc(C(=O)N3CCN(Cc4ccccc4)CC3)o2)cc1 | >57 | 13% | 100% | -19%
C[C@@H](Cc1ccccc1)Nc1ncnc2c1ncn2[C@@H]1O[C@@H](CO)[C@H](O)[C@@H]1O | >57 | 15% | 4% | 11%
COc1ccccc1-c1ccc2ncnc(N3CCOCC3)c2c1 | >57 | 7% | 133% | ?
